Jurkat NFkB inh: inhibitors of the PMA/ionomycin-induced NF-kB reporter in Jurkat cells; inhibition, % at 4 µM; hit rate 0.53% among 330,000; PMA/ionomycin-induced NF-kB luciferase reporter, luminescence; in the data active = inhibition above about 50%
Cardio protect: modulators protecting cardiomyocytes from myocardial damage. H9c2 cardiomyocytes, H2O2 injury protection, ATPLite, 2 h. hit rate 0.63% among 360,000. protection from H2O2 cell death, % at 20 µM;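 active = compounds giving at least 50% protection of heart cells from peroxide-induced death in the single-dose screen, raw or plate-pattern-corrected value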
697 NFkB inh: inhibitors of the PMA/ionomycin-induced NF-kB reporter in 697 B cells | 697 B-cell NF-kB luciferase reporter, 16 h | inhibition, % at 4 µM | hit rate 0.33% among 330,000 | AID 435022; in the data active = inhibition above about 35%
NR2F2 inh: blocks human COUP-TFII nuclear receptor; P24468; inhibition, % at 8.6 µM; hit rate 0.7% among 370,000; HEK293T NGFI-A luciferase reporter, luminescence;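 active = inhibition above a per-plate cutoff, mean inhibition of test wells between control levels plus 3 SD, cut at about 38% in these data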;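 also: cells cotransfected with COUP-TFII expression vector driving the NGFI-A reporter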
Target sequence (P24468 whole entry, looked up): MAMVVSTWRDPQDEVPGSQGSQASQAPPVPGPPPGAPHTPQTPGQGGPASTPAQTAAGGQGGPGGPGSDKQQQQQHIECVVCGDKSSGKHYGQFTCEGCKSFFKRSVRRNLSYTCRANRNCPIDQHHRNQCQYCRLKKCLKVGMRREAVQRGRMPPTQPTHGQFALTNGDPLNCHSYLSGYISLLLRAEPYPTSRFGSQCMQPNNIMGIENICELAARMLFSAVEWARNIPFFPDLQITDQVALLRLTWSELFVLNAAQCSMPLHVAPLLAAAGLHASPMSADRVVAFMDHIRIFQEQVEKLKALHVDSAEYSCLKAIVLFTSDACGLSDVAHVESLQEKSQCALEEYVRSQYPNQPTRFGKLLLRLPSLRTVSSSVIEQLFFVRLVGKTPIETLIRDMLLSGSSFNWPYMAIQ
Gli-Sufu block: blocks Gli-Sufu signaling in a luciferase reporter; Sufu-KO-LIGHT fibroblasts, Gli luciferase reporter luminescence; inhibition, % at 5 µM; hit rate 0.74% among 340,000; AID 588413;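 active = inhibition above about 55%, limit read from the data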
TAG inh: reduces triacylglycerol accumulation in H9c2 cells | Nile Red lipid (TAG) fluorescence; cells loaded with 200 µM oleic acid | AID 651582 | inhibition, % at 12.5 µM | hit rate 0.66% among 230,000;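 active = pattern-corrected inhibition of lipid staining of at least 50% with the nuclear-stain viability signal not falling by more than 50%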
TAG conf: confirmation of triacylglycerol accumulation inhibitors; shares compounds with TAG inh; H9c2 lipid accumulation, Nile Red fluorescence; cells loaded with 200 µM oleic acid; inhibition, % at 12.5 µM; hit rate 71% among 990;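 active = mean inhibition across replicates of 40% or more; inactive = mean inhibition below 40%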
Hits are given with their value; n = inactive; x = no result shown. This is a sample that favours compounds with a hit; in the whole collection about 2.6% have one here.

SMILES	Jurkat NFkB inh	Cardio protect	697 NFkB inh	NR2F2 inh	Gli-Sufu block	TAG inh	TAG conf
CN(Cc1c(F)cccc1Cl)C(=O)c1cccc(S(=O)(=O)N2CCN(Cc3ccccc3)CC2)c1	x	n	x	n	n	n	x
COc1cc(OC)c2c(-c3ccccc3)cc(=O)oc2c1C(CCN1CCCCC1)c1ccc2c(c1)OCO2 (stereo not drawn)	n	n	n	n	n	57.8	41.0
COc1ccc(C(C)=NNC(=O)c2cccc(S(=O)(=O)N3CCCC3)c2)cc1	n	n	n	n	n	n	x
CC1=Nc2cc(C(=O)O)ccc2Sc2ccc(Br)cc21	n	n	n	n	n	n	x
O=C1[C@@H]2[C@H](C(=O)N1C[C@@H](COCc1ccccc1)Oc1cccc3c1S(=O)(=O)N(CCc1ccc(F)cc1)C[C@H](COCc1ccccc1)O3)[C@@H]1C=C[C@H]2C1	x	x	x	n	x	x	x
O=C(NCCOc1nc(N2CCOCC2)nc(N2CCOCC2)n1)Nc1ccccc1	n	n	n	n	n	54.4	n
Cc1cccc(C(=O)N[C@H](C(=O)Nc2ncc(C)s2)C(C)C)c1	n	n	n	n	n	64.7	92.8
COc1ccccc1-c1cc(NC=O)c2ncc(-c3cccc(C(=O)N(C)C)c3)n2c1	x	n	x	n	x	59	68
CC(NCc1ccco1)C(=O)N1CCOCC1 (stereo not drawn)	x	x	x	n	x	x	x
COc1ccc(N2CCN(CCCNC(=O)Cn3c(=O)c4cccn4c4cccnc43)CC2)c(OC)c1	x	x	x	n	x	x	x
O=C(O)CCCC[n+]1ccccc1	x	x	x	n	x	x	x
COC(=O)[C@]12C[C@H](CC(=O)NCc3cccs3)C(=O)N(Cc3ccc4c(c3)OCO4)C1=C[C@H](C(C)(C)C)O[C@@H]2C	x	x	x	n	x	x	x
Cc1ccc(S(=O)(=O)C=CS(=O)(=O)c2ccc(C)cc2)cc1	x	n	x	n	x	n	x
Cc1cc(C)cc(-n2c3ccc(NC(=O)Cc4cccc5ccccc45)cc3c(=O)n2C)c1	x	n	x	n	x	50.9	49.6
CCCCCOc1ccc(/C=N/NC(=O)CSc2nnc(-c3ccc(OC)cc3)n2-c2ccc(C)cc2)cc1	x	x	x	n	x	x	x
C[C@H]1[C@@H](OC(=O)Nc2ccccc2C(F)(F)F)CC[C@@]23CCCN2C(=O)CCC[C@@H]13	x	x	x	n	x	x	x
COC(=O)C1CN(Cc2ccc(OC)cc2)CCS(=O)(=O)N1Cc1cn(CCOC(C)=O)nn1 (stereo not drawn)	x	x	x	n	x	x	x
CSc1nc(N(C)NC(=O)c2ccc(Cl)cc2)c2ccccc2n1	n	n	n	n	n	64.9	66.2
COc1ccc(Cl)cc1-c1cc(C(=O)NCC2CCCCC2)[nH]n1	x	n	x	n	x	53.5	n
COc1cc(C#Cc2c(-c3cncn3C)n(C)c3ccc(-c4ccc5[nH]ccc5c4)cc23)cc(OC)c1	n	n	n	n	n	93	92
CCN1CCN(CCNC(=O)C2CCCN(Cc3nc(-c4cccc(Cl)c4)oc3C)C2)CC1 (stereo not drawn)	n	n	n	n	n	n	x
CC(=O)N/N=C(\C)c1cccc(NC(=O)c2cccs2)c1	n	n	n	n	n	x	x
Cc1c(C#N)c(O)n(CCO)c(=O)c1N=Nc1ccc2c(c1)COC2=O	n	n	n	n	n	84.7	93.5
O=C(Nc1ccc(-c2csc(Nc3ccccc3)n2)cc1)c1cccc(C(F)(F)F)c1	n	n	n	n	n	75	83
COc1cc(-c2cc3nc(NCCOc4ccccc4)ccn3n2)cc(OC)c1OC	x	92	x	n	x	54	49
SMILES	Jurkat NFkB inh	Cardio protect	697 NFkB inh	NR2F2 inh	Gli-Sufu block	TAG inh	TAG conf
Cc1nc2c(ccc3nc(NC(=O)Cc4cccc5ccccc45)sc32)s1	n	n	n	n	n	51.0	57.9
C#CCN(C[C@@H]1[C@@H](OC(=O)NCC2CCCCC2)[C@@H](OC(=O)NCC2CCCCC2)CN(C(=O)OC(C)C)N1C(=O)OC(C)C)S(=O)(=O)c1ccc(C)cc1	x	n	x	n	x	50.6	61.2
O=C(CSc1nc2ccccc2nc1N1CCOCC1)N1CCN(c2cccc(C(F)(F)F)c2)CC1	x	x	x	n	x	x	x
COc1cc(OC)c2c(-c3ccccc3)cc(=O)oc2c1C(CCN1CCCC(C)C1)c1ccc2c(c1)OCO2 (stereo not drawn)	n	n	n	n	n	69.1	50.8
COc1cc(-c2cc(NC=O)c3ncc(-c4cccc(C(=O)N(C)C)c4)n3c2)cc(OC)c1OC	x	n	x	n	x	58	72
C[C@@H]1CN([C@@H](C)CO)C(=O)c2cc(N(C)C)ccc2O[C@@H]1CN(C)Cc1ccncc1	n	n	n	n	n	61	n
CCC(C)(C)NC(=O)C(c1ccc(OC)cc1)N(Cc1cccs1)C(=O)CCC(=O)Nc1cc(C)on1 (stereo not drawn)	n	n	n	n	n	72	68
CC(C)C[C@@H](CNC(=O)OC(C)(C)C)NC(=O)c1nc[nH]c1C(=O)N[C@@H](CC(C)C)C(=O)CNC[C@H](CC(C)C)NC(=O)c1nc[nH]c1C(=O)N[C@@H](Cc1c[nH]c2ccccc12)C(=O)OC(C)(C)C	n	n	n	n	n	60.1	52.5
O=C(CN1C(=O)C2CCCCC2C1=O)Nc1nc(-c2ccc(F)cc2)cs1 (stereo not drawn)	n	n	n	n	n	n	x
N#Cc1cccc(Cn2ccc3ccc(-c4ccc5ccn(Cc6ccccc6)c5c4)cc32)c1	x	x	x	n	x	x	x
Cc1ccc(S(=O)(=O)N2CCc3ccccc3C2)cc1	n	n	n	n	n	x	x
CCOc1cc(C(=O)N/N=C/c2cn(-c3ccccc3)nc2-c2cc3ccccc3o2)cc(OCC)c1OCC	x	n	x	n	n	59	63
Cc1ccccc1NC(=O)CSc1nc(Nc2ccccc2)nc(N2CCOCC2)n1	n	n	n	n	n	53.7	46.1
COc1ccccc1-c1cc(C(F)(F)F)nc(S(=O)(=O)CCCC(=O)NC(C)C)n1	n	n	n	n	n	65.8	89.9
COc1ccc(Cn2c(O)c(C=Nc3ccccc3C(=O)O)c3ccccc3c2=O)cc1	n	n	n	n	n	n	x
CCCC#Cc1ccc(CC[C@H]2O[C@H]3CC[C@H](CO)O[C@H]3C[C@H]2NC(=O)CN2CCOCC2)cc1	x	x	x	n	x	x	x
N#C/C(=C\c1ccc(OC(F)F)cc1)C(=O)N1CCCCC1	n	n	n	n	n	83.1	n
CC(C)N(C#N)c1nc(N2CCOCC2)nc(N2CCOCC2)n1	n	n	n	n	n	51.4	n
COc1ccc(-c2nc3ccc(Cl)cn3c2NC2CCCCC2)cc1SC1CCCCC1	n	n	n	n	n	63.0	69.7
COc1ccc(S(=O)(=O)N(C)C[C@@H]2OCCCC[C@H](C)Oc3ccc(NC(=O)Nc4ccc(C(F)(F)F)cc4)cc3C(=O)N([C@H](C)CO)C[C@H]2C)cc1	x	n	x	n	x	59	44
Cc1ccc2[nH]c(-c3ccccc3)cc(=O)c2c1	n	n	n	n	n	53	58
O=C(NCc1ccccc1Cl)c1cc([N+](=O)[O-])ccc1Cl	n	n	n	n	n	n	x
O=C(Cn1cc[n+](CC(=O)c2ccc(Cl)cc2Cl)c1)c1ccc(Cl)cc1Cl	n	n	n	n	n	60.1	44.2
